We go through 18 compounds from PubChem BioAssay AID623865 (Southern Research Specialized Biocontainment Screening …, 2012).

Active and inactive are the calls of the source. No rule for the calls is given here.

The nature of the assay: antiviral activity against WNV-induced cytopathicity – cell-based, secondary screen, flavivirus guanylyltransferase probe project (AID 623865). Particulars: West Nile virus CPE inhibition assay; series mostly up to 50 µM.
On to `O=S(=O)(Nc1cc(SCc2ccccc2)c(O)c2ccccc12)c1ccc(Cl)cc1`, for which the compound was classed as inactive. The value for `O=[N+]([O-])c1cccc(S(=O)(=O)Nc2cc(Sc3nc4ccccc4s3)c(O)c3ccccc23)c1` was “inactive”; that for `Cn1c(=O)c2[nH]c(-c3ccc(Cl)cc3)c(O)c2n(C)c1=O` was “inactive”; that for `Cc1ccc(S(=O)(=O)Nc2cc(SCC(=O)O)c(O)c3ccccc23)cc1` was “inactive”.

As for `O=C(O)CSc1cc(NS(=O)(=O)c2ccc(F)cc2)c2ccccc2c1O`, the compound was classed as inactive. As for `O=C(O)CSc1cc(NS(=O)(=O)c2cccc3cccnc23)c2ccccc2c1O`, the compound was classed as inactive. As for `O=S(=O)(Nc1cc(Sc2ncn[nH]2)c(O)c2ccccc12)c1ccc(F)cc1`, the outcome was inactive. With `O=S(=O)(Nc1cc(Cl)c(O)c2ccccc12)c1ccc(F)cc1`, the compound was called inactive. To `O=[N+]([O-])c1cccc(S(=O)(=O)Nc2cc(SCc3ccccc3)c(O)c3ccccc23)c1` belongs “inactive”.

For `O=C(O)CSc1cc(NS(=O)(=O)c2ccc(Br)cc2)c2ccccc2c1O`, the compound was called inactive. To `O=C(O)CSc1cc(NS(=O)(=O)c2ccc(Cl)cc2)c2ccccc2c1O` belongs “inactive”; to `O=C(O)CSc1cc(NS(=O)(=O)c2cccc([N+](=O)[O-])c2)c2ccccc2c1O`, “inactive”; to `Cc1cc(C)c(S(=O)(=O)Nc2cc(SCC(=O)O)c(O)c3ccccc23)c(C)c1`, “inactive”. With `COc1ccc(OC)c(S(=O)(=O)Nc2cc(SCC(=O)O)c(O)c3ccccc23)c1`, the compound was classed as inactive.

As to `Cc1ccc(S(=O)(=O)Nc2cc(Sc3nc(C)cc(C)n3)c(O)c3ccccc23)cc1`, the outcome was inactive. To `Cc1cc(F)ccc1S(=O)(=O)Nc1cc(SCC(=O)O)c(O)c2ccccc12` belongs “inactive”. Take `Cn1c(=O)c2[nH]c(-c3ccccc3)c(O)c2n(C)c1=O`: the outcome was inactive. To `O=S(=O)(Nc1cc(Sc2ccccc2)c(O)c2ccccc12)c1ccc(F)cc1` belongs “inactive”.
